In PubChem BioAssay AID1159580 (chemical genetic matrix, 2015):
“And” between values parts separate entries of the source, which are not always exact repeats. Equal values may be shown once. Screen size: about 5,500 compounds; about 2,000 (36%) were called active. About 18% were inconclusive and are not listed. Rule as the data show it: active = normalized growth mostly below about 0.91 (no sharp cut-off); inconclusive = no clear call, values can overlap the other calls; inactive = mostly above about 0.92. Some of the results follow.

Assay: chemical genetic growth profiling, strain panel (AID 1159580);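 also: tested at 20 µM; growth read once vehicle control cultures reached saturation at 30 °C; 1 = growth at the plate median or of vehicle wells; lower values mean less growth of the strain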
Conditions: S. cerevisiae deletion strains, growth OD

Measured: normalized growth

CCN(CC)CCNC(=O)c1cc(S(C)(=O)=O)ccc1OC
inactive: locus YAL013W, strain DEP1, stronger effect = lower value 1 | locus YAL021C, strain ccr4, stronger effect = lower value 0.979 | locus YAL026C, strain drs2, stronger effect = lower value 0.976 | locus YAL030W, strain snc1, stronger effect = lower value 0.955 | locus YAL040C, strain CLN3, stronger effect = lower value 1.05 | locus YBL061C, strain skt5, stronger effect = lower value 0.967 | locus YBR009C, strain hhf1, stronger effect = lower value 0.989 | locus YBR021W, strain FUR4, stronger effect = lower value 1.02 | locus YBR023C, strain chs3, stronger effect = lower value 0.968 | locus YBR171W, strain sec66, stronger effect = lower value 0.955 | locus YBR229C, strain ROT2, stronger effect = lower value 1.01 | locus YBR231C, strain swc5, stronger effect = lower value 0.974 | locus YBR279W, strain paf1, stronger effect = lower value 0.969 | locus YCL011C, strain gbp2, stronger effect = lower value 0.945 | locus YCL016C, strain dcc1, stronger effect = lower value 0.971 | locus YCL029C, strain bik1, stronger effect = lower value 1.01 | locus YCL061C, strain MRC1 (second series), stronger effect = lower value 0.991 | locus YCL061C, strain MRC1, stronger effect = lower value 0.982 | locus YCL069W, strain vba3, stronger effect = lower value 0.984 | locus YCR088W, strain abp1, stronger effect = lower value 0.967 | locus YDL005C, strain med2, stronger effect = lower value 0.972 | locus YDL035C, strain GPR1, stronger effect = lower value 1.02 | locus YDL040C, strain nat1, stronger effect = lower value 0.976 | locus YDL074C, strain BRE1, stronger effect = lower value 1 | locus YDL101C, strain DUN1, stronger effect = lower value 1.01 | locus YDL134C, strain PPH21, stronger effect = lower value 1.02 | locus YDL185W, strain tfp1, stronger effect = lower value 1.01 | locus YDL192W, strain arf1, stronger effect = lower value 1.01 | locus YDR001C, strain nth1, stronger effect = lower value 0.953 | locus YDR069C, strain doa4, stronger effect = lower value 0.974 | locus YDR101C, strain arx1, stronger effect = lower value 0.991 | locus YDR137W, strain rgp1, stronger effect = lower value 0.959 | locus YDR150W, strain NUM1, stronger effect = lower value 1.01 and 0.998 | locus YDR159W, strain sac3, stronger effect = lower value 0.978 | locus YDR162C, strain NBP2, stronger effect = lower value 1.02 | locus YDR195W, strain ref2 0.965 | locus YDR297W, strain sur2, stronger effect = lower value 0.967 | locus YDR318W, strain mcm21, stronger effect = lower value 1.02 | locus YDR334W, strain swr1, stronger effect = lower value 0.937 | locus YDR335W, strain msn5, stronger effect = lower value 0.966 | locus YDR363W, strain ESC2, stronger effect = lower value 0.973 | locus YDR388W, stronger effect = lower value 1.02 | locus YDR392W, strain spt3, stronger effect = lower value 0.902 | locus YDR502C, strain sam2, stronger effect = lower value 1.01 | locus YEL003W, strain gim4, stronger effect = lower value 0.979 | locus YEL037C, strain rad23, stronger effect = lower value 0.971 | locus YEL061C, strain CIN8 (second series), stronger effect = lower value 0.964 | locus YEL061C, strain CIN8, stronger effect = lower value 1.01 | locus YER002W, strain NOP16, stronger effect = lower value 1.01 | locus YER015W, strain faa2, stronger effect = lower value 0.976 | locus YER016W, strain bim1, stronger effect = lower value 0.988 | locus YER110C, stronger effect = lower value 1.01 | locus YER111C, strain swi4, stronger effect = lower value 0.966 | locus YER155C, strain BEM2 (second series), stronger effect = lower value 0.978 | locus YER155C, strain BEM2, stronger effect = lower value 1.01 | locus YER167W, strain BCK2, stronger effect = lower value 1.02 | locus YFR010W, strain ubp6, stronger effect = lower value 0.953 | locus YGL078C, strain dbp3, stronger effect = lower value 1.01 | locus YGL086W, strain mad1, stronger effect = lower value 1 | locus YGL167C, strain pmr1, stronger effect = lower value 0.97 | locus YGL173C, strain kem1, stronger effect = lower value 0.965 | locus YGL227W, strain vid30, stronger effect = lower value 0.97 | locus YGL240W, strain doc1, stronger effect = lower value 0.972 | locus YGL248W, strain PDE1, stronger effect = lower value 1 | locus YGL253W, strain hxk2, stronger effect = lower value 0.987 | locus YGR078C, strain PAC10, stronger effect = lower value 0.998 | locus YGR135W, strain pre9, stronger effect = lower value 1.03 | locus YGR229C, strain SMI1, stronger effect = lower value 0.96 | locus YGR252W, strain gcn5, stronger effect = lower value 0.996 | locus YHR013C, strain ard1, stronger effect = lower value 0.95 | locus YHR027C, strain rpn1, stronger effect = lower value 0.952 | locus YHR030C, strain SLT2, stronger effect = lower value 1.01 and 0.98 | locus YHR079C, strain IRE1 (second series), stronger effect = lower value 1.01 | locus YHR079C, strain IRE1, stronger effect = lower value 0.998 | locus YHR094C, strain hxt1, stronger effect = lower value 1.01 | locus YHR129C, strain ARP1, stronger effect = lower value 1.01 | locus YHR142W, strain chs7, stronger effect = lower value 0.928 | locus YHR200W, strain rpn10, stronger effect = lower value 1.01 | locus YIL066C, strain RNR3, stronger effect = lower value 1.02 | locus YIL073C, strain SPO22, stronger effect = lower value 1.1 | locus YIL125W, strain kgd1, stronger effect = lower value 1.02 | locus YIR030C, strain dcg1, stronger effect = lower value 1.01 | locus YJL092W, strain hpr5, stronger effect = lower value 0.979 | locus YJL095W, strain BCK1 (second series), stronger effect = lower value 0.972 | locus YJL095W, strain BCK1, stronger effect = lower value 0.997 and 0.978 | locus YJL115W, strain asf1, stronger effect = lower value 0.954 | locus YJL129C, strain trk1, stronger effect = lower value 0.986 | locus YJL134W, strain LCB3, stronger effect = lower value 1.01 | locus YJL154C, strain vps35, stronger effect = lower value 0.95 | locus YJL164C, strain tpk1, stronger effect = lower value 0.981 | locus YJL166W, strain qcr8, stronger effect = lower value 0.931 | locus YJL168C, strain set2, stronger effect = lower value 1.01 | locus YJL187C, strain SWE1 (second series), stronger effect = lower value 0.999 | locus YJL187C, strain SWE1, stronger effect = lower value 0.974 | locus YJR043C, strain POL32, stronger effect = lower value 1.01
